Measured values reported in PubChem BioAssay (NCATS).
Inconclusive results are not listed. Entries that show only a call come without a potency. Active and inactive are the calls of the source. Unless noted, the call rests on the fitted dose curve.

Tests used:
[1] = qHTS for Inhibitors of the Functional Ribonucleoprotein Complex (vRNP) of Lassa (LASV) Arenavirus: LASV Primary Screen - GLuc reporter signal (AID 1347082; calls by dose curve; tested in HEK293 reporter line; further: nearly all actives have a fitted effect of over 60% in size); conditions: LASV minigenome vRNP, Gaussia luciferase reporter; series mostly up to 57.5 µM
[2] = qHTS for Inhibitors of the Functional Ribonucleoprotein Complex (vRNP) of Lassa (LASV) Arenavirus: Viability assay - alamar blue signal for LASV Primary Screen (AID 1347083; calls by dose curve; tested in HEK293 reporter line; further: nearly all actives have a fitted effect of over 80% in size); conditions: cell viability, alamar blue fluorescence (LASV minigenome counter-screen); series mostly up to 57.5 µM
[3] = qHTS for Inhibitors of the Functional Ribonucleoprotein Complex (vRNP) of Lymphocytic Choriomeningitis Arenaviruses (LCMV): Viability assay - alamar blue signal for LCMV Primary Screen (AID 1347085; calls by dose curve; tested in HEK293 reporter line; further: nearly all actives have a fitted effect of over 80% in size); conditions: alamar blue viability counter-screen, LCMV vRNP screen cells; series mostly up to 57.5 µM
[4] = molecular target: Nucleoprotein (Lymphocytic choriomeningitis virus (strain Armstrong)) (UniProt P09992); assay: qHTS for Inhibitors of the Functional Ribonucleoprotein Complex (vRNP) of Lymphocytic Choriomeningitis Arenaviruses (LCMV): LCMV Primary Screen - GLuc reporter signal (AID 1347086); conditions: LCMV minigenome vRNP cell assay, Gaussia luciferase reporter; series mostly up to 57.5 µM; further: nearly all actives have a fitted effect of over 70% in size
Nucleoprotein (Lymphocytic choriomeningitis virus (strain Armstrong)), sequence (P09992 whole entry, looked up): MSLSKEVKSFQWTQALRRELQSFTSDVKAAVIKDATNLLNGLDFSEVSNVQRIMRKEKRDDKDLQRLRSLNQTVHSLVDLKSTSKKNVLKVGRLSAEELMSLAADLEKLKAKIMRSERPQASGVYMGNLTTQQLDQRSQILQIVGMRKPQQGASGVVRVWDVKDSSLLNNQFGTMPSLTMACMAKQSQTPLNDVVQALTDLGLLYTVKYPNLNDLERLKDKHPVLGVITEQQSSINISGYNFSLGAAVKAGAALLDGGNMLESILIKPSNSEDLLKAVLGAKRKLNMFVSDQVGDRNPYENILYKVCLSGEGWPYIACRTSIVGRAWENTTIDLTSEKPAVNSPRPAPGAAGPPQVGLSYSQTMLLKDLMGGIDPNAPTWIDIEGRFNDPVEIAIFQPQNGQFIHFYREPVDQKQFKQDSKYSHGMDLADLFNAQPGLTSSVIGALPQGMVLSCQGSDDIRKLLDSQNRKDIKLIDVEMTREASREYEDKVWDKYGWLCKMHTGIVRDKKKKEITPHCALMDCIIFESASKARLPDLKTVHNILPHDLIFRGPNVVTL
Potency means the concentration at half of the fitted maximal effect.

Structure (SMILES)	Potency [1]	Potency [2]	Potency [3]	Potency [4]
Cc1ccc2c(n1)Oc1ccc(C(C)C(=O)OCC(=O)N(C)C)cc1C2 (stereo not given)	inactive	inactive	inactive	inactive
OCCOCCN1CCN(C(c2ccccc2)c2ccc(Cl)cc2)CC1 (stereo not given)	inactive	inactive	inactive	inactive
CC(C)NCC(O)COc1cccc2[nH]ccc12 (stereo not given)	inactive	inactive	inactive	inactive
Fc1ccc([C@@H]2CCNC[C@H]2COc2ccc3c(c2)OCO3)cc1	inactive	inactive	inactive	inactive
COc1ccccc1Oc1c(NS(=O)(=O)c2ccc(C(C)(C)C)cc2)nc(-c2ncccn2)nc1OCCO	inactive	inactive	inactive	inactive
CCCCc1ncc(/C=C(\Cc2cccs2)C(=O)O)n1Cc1ccc(C(=O)O)cc1	inactive	inactive	inactive	inactive
CN1CCc2cccc3c2[C@H]1Cc1ccc(O)c(O)c1-3	inactive	inactive	inactive	inactive
CN1CCN(C(c2ccccc2)c2ccccc2)CC1	inactive	inactive	inactive	inactive
Cc1ccsc1C(=CCCN1CCC[C@@H](C(=O)O)C1)c1sccc1C	inactive	inactive	inactive	inactive
NC(=O)c1cn(Cc2c(F)cccc2F)nn1	inactive	inactive	inactive	inactive
CN(C)/N=N/c1nc[nH]c1C(N)=O	inactive	inactive	inactive	inactive
c1cnc2cc3c(cc2n1)C1CNCC3C1	inactive	24300 nM (active)	inactive	inactive
O=C(O)C1(C(=O)O)CCC1.[NH2-].[NH2-].[Pt+2]	inactive	inactive	inactive	inactive
N[C@@H]1CONC1=O	inactive	inactive	inactive	inactive
CC(C)C[C@H](NC(=O)[C@H](Cc1ccccc1)NC(=O)c1cnccn1)B(O)O	485 nM (active)	217 nM (active)	685 nM (active)	344 nM (active)
O=NN(CCCl)C(=O)NC1CCCCC1	inactive	inactive	inactive	inactive
O=C1Nc2ccc(Cl)cc2[C@@](C#CC2CC2)(C(F)(F)F)O1	inactive	inactive	inactive	inactive
C[n+]1ccccc1/C=N/O	inactive	inactive	inactive	inactive

Structure (SMILES)	Potency [1]	Potency [2]	Potency [3]	Potency [4]
CN(CCOc1ccc(CC2SC(=O)NC2=O)cc1)c1ccccn1 (stereo not given)	inactive	inactive	inactive	inactive
COC(=O)[C@@H]1CC2=CC(=O)CC[C@]2(C)[C@@]23O[C@@H]2C[C@@]2(C)[C@@H](CC[C@@]24CCC(=O)O4)[C@H]13	inactive	inactive	inactive	inactive
COc1ccc([C@@H]2Sc3ccccc3N(CCN(C)C)C(=O)[C@@H]2OC(C)=O)cc1	inactive	inactive	inactive	inactive
CCCN[C@H]1CCc2nc(N)sc2C1	inactive	inactive	inactive	inactive
Clc1ccc(C(c2ccccc2Cl)C(Cl)Cl)cc1 (stereo not given)	inactive	inactive	inactive	inactive
CCOC(=O)Nc1ccc2c(c1)N(C(=O)CCN1CCOCC1)c1ccccc1S2	inactive	inactive	inactive	inactive
COc1ccc2nc(S(=O)Cc3ncc(C)c(OC)c3C)[nH]c2c1 (stereo not given)	inactive	inactive	inactive	inactive
O=c1n(CCCN2CCN(c3cccc(Cl)c3)CC2)nc2ccccn12	inactive	inactive	inactive	inactive
CCN(CC)CCOC(=O)C1(C2CCCCC2)CCCCC1	inactive	inactive	inactive	inactive
COc1cc(Cc2cnc(N)nc2N)cc(OC)c1OC	inactive	inactive	inactive	inactive
COCCCOc1cc(C[C@@H](C[C@H](N)[C@@H](O)C[C@H](C(=O)NCC(C)(C)C(N)=O)C(C)C)C(C)C)ccc1OC	inactive	inactive	inactive	inactive
CS(=O)(=O)OCCCCOS(C)(=O)=O	inactive	inactive	inactive	inactive
O=C1NC(c2ccccc2)(c2ccccc2)C(=O)N1COP(=O)(O)O	inactive	inactive	inactive	inactive
CCCCN1C[C@H](O)[C@@H](O)[C@H](O)[C@H]1CO	inactive	inactive	inactive	inactive
Nc1nnc(-c2cccc(Cl)c2Cl)c(N)n1	inactive	inactive	inactive	inactive
Clc1ccc2c(c1)C(N1CCNCC1)=Nc1ccccc1O2	inactive	inactive	inactive	inactive
CNC1(C)C2CCC(C2)C1(C)C (stereo not given)	inactive	inactive	inactive	inactive
